A selection: hits, their analogues and other compounds. The true share with any hit is near 3.8%.
Nrf2 block = Nrf2 qHTS screen for inhibitors; A549 ARE-Fluc reporter, luciferase luminescence, 18-24 h; Potency, µM (highest dose often 46 µM), without a hit: top-dose activity change, negative = inhibition, hits mostly inhibitors; 360,000 tested, 2.1% active; AID 504444, 2011; note: % is set by controls: 0 for no effect and ±100 for the full control effect; nearly all actives have a fitted effect of over 60% in size
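Nrf2 function is reported as luminescence of an ARE-controlled luciferase in A549 cells. Compounds were tested at several concentrations, and a CellTiter-Fluor read on the same wells flagged cytotoxicity.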
Nrf2 ARE act = qHTS of Nrf2 Activators; 410,000 tested, 0.31% active; AREc32 ARE-luciferase reporter (MCF7-derived line), luminescence, 24 h; Potency, µM (doses to about 46.1 µM), for the others: top-dose activation, hits mostly activators; note: % of control where 0% means no effect; nearly all actives have a fitted effect of over 65% in size
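Reporter line AREc32 (ARE-Fluc), seeded overnight in OPTI-MEM with 5% FBS; compound pin-transferred, 24 hr at 37 deg C, 5% CO2; luminescent read-out.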
ELG1 DNA repair = qHTS screen for small molecules that inhibit ELG1-dependent DNA repair in human embryonic kidney (HEK293T) cells expressing luciferase-tagged ELG1 | HEK293T ELG1-luciferase reporter, luminescence, 16 h; DNA damage induced by 5-fluorouridine | Potency, µM (top dose mostly 46.1 µM), inactives show top-dose activity change, negative = inhibition, most hits filed as inhibitors | 330,000 tested, 2.3% active | AID 504467, 2011; note: % is set by controls: 0 for no effect and ±100 for the full control effect; nearly all actives have a fitted effect of over 55% in size
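Cells (2,000 per well) received 5-fluorouridine plus test compound or DMSO and were incubated 16 hr at 37 °C, 5% CO2. Luciferase activity was read by luminescence 30 min after ONE-Glo addition; signal suppression marked inhibition of damage-induced ELG1 function.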
A549 tox = Nrf2 qHTS screen for inhibitors: counterscreen for cytotoxicity. A549 ARE-Fluc cells, CellTiter-Fluor viability, 18-24 h. Potency, µM (series often up to 46 µM), for the others: at the top dose activity change, negative = cytotoxicity, hits mostly inhibitors. 390,000 tested, 0.16% active; note: % is set by controls: 0 for no effect and ±100 for the full control effect
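A549 ARE-Fluc cells in 5% FBS OPTI-MEM, 5000 cells/well, rested 2 h then exposed to compounds in concentration-response for 18-24 h at 37 °C. Viability by CellTiter-Fluor fluorescence (Ex 405/Em 525) after 30 min; luciferase luminescence (BugLite, 15 min, RT) read afterwards.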
mIDH1 inhibitor = qHTS for Inhibitors of mutant isocitrate dehydrogenase 1 (IDH1): qHTS; 390,000 tested, 0.093% active; AID 602179, 2012; Potency, µM (series often up to 76.6 µM), without a hit: top-dose activity change, negative = inhibition, actives largely listed as inhibitors; IDH1-R132H enzyme, NADPH consumption, diaphorase/resazurin fluorescence; note: % is set by controls: 0 for no effect and ±100 for the full control effect; nearly all actives have a fitted effect of over 65% in size
Target sequence (O75874 whole entry R132H, stated change not applied): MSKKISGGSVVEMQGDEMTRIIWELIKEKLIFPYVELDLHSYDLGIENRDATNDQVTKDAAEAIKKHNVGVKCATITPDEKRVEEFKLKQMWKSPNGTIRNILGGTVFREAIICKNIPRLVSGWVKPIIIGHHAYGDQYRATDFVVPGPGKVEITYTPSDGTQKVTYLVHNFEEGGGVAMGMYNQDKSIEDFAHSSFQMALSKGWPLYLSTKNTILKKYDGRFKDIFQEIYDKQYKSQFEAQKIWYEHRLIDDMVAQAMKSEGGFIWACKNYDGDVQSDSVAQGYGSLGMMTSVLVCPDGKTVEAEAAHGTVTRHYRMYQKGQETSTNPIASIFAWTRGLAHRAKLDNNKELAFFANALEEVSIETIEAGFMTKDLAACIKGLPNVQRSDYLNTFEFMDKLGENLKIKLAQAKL
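IDH1-R132H (0.5 ug/mL dispensed) in pH 7.5 Tris buffer was preincubated 30 min with compound, then given a substrate mix of 0.016 mM NADPH and 2 mM alpha-KG for 80 min at room temperature; remaining NADPH was read by diaphorase/resazurin fluorescence.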
* marks the source's active call; other numbers are inactive results; u = inconclusive; x = no result shown; ! = a repeat was not active; [ ] = remark or other dose. Calls come from the whole dose curve; as a rule, active = well fitted curve in the direction sought with a large enough effect; inconclusive = small, poorly fitted or top-dose-only effect, or another doubt; inactive = no such curve, though single readings can be large; an effect the other way counts as inactive or inconclusive. Potency is the fitted concentration of half-maximal effect.

SMILES	Nrf2 block	Nrf2 ARE act	ELG1 DNA repair	A549 tox	mIDH1 inhibitor
CN1CCc2cccc3c2[C@H]1Cc1ccc(O)c(O)c1-3	-1.2%	-2.5%	23.1µM*!	-17.1%	9.1%
CC1CCN(S(=O)(=O)c2ccc(C(=O)Nc3nnc(C4CC4)o3)cc2)CC1	11.6µM*	-1.3%	-22.6%	u	-7.2%
CCOC(=O)c1ccc(NC(=O)c2nc[nH]c2C(=O)N[C@@H](Cc2ccccc2)C(=O)OC(C)(C)C)cc1	u	0.3%	23.1µM*	-4.0%	5.1%
COc1ccc(Cl)cc1NC(=O)c1c(C(=O)Nc2cccc(C)c2C)sc2nc(C)cc(=O)n12	0.0%	-0.1%	x	3.7%	-5.3%
CCN(CC)S(=O)(=O)c1ccc(C(=O)Nc2nnc(COC)o2)cc1	3.2%	-0.1%	-1.4%	4.0%	-12.7%
Cc1ccc(S(=O)(=O)Nc2cccc3cccnc23)c([N+](=O)[O-])c1	10.3µM*	-2.7%	u	u	5.6%
CCN(C(=O)c1cn(-c2cccc(OC)c2)c(=O)c2ccccc12)c1ccccc1C	-7.2%	0.2%	x	-5.4%	-3.7%
COc1cc(N)c2ncsc2c1	5.6%	0.2%	x	-0.7%	12.6%
CC(C)c1cc(CNC(=O)c2cc(COc3cncc(Cl)c3)on2)on1	1.2%	3.0%	u	-0.4%	9.8%
Cc1cc(C)c(NS(=O)(=O)c2cccc3cccnc23)c(C)c1	0.4%	-0.2%	-20.7%	0.4%	12.2%
CCCOC(=O)C(C)n1nnc2sc(-c3ccccc3)cc2c1=O (stereo not given)	20.6µM*	13.2%	x	-1.5%	x
CN(C)c1ccc(/C=N/NC(=O)CN(c2cccc(Cl)c2)S(C)(=O)=O)cc1Br	x	4.3%	20.6µM*	-19.8%	-0.6%
FCCCOc1ccc(-c2nccc(-c3ccccn3)n2)cc1	u	12.9%	u	11.1%	7.5%
CC(C)Oc1ccc(CNC(=O)c2ccc3nc(Cc4ccccc4)oc3c2)cc1	x	-0.4%	x	1.8%	-7.4%
O=C(CSc1nc(-c2ccccc2)nc2cc(=O)[nH]n12)Nc1ccccc1	x	-0.5%	x	-0.9%	0.0%
CCCN1CNc2c(c(=O)[nH]c(=S)n2CCc2ccc(C)c(C)c2)C1	u	x	x	2.8%	x
CCCn1c(/C=C/c2cc[n+](C)cc2)nc2ccccc21	11.5%	1.9%[9.22 µM]	-3.7%	u	22.7%
Cc1ccc(-c2cn3c(=O)cc(C)[nH]c3n2)cc1	5.8µM*	0.2%	u	-15.3%	6.9%
O=C(CNC(=O)c1ccc(-c2ccccc2)cc1)OC(C(=O)Nc1cc(C(F)(F)F)ccc1Cl)c1ccccc1 (stereo not given)	-5.8%	x	x	3.7%	x
O=C(COc1ccc(/C=N/NC(=O)CSCc2ccc([N+](=O)[O-])cc2)cc1)NCc1ccco1	u	4.0%	23.1µM*	2.8%	9.1%
CN(C)c1ccc(C(C[N+](=O)[O-])c2c(N)n(C)c(=O)n(C)c2=O)c(F)c1C#N (stereo not given)	u	u	-8.0%	-17.8%	9.4%
O=C(Nc1ccc2oc(-c3ccncc3)nc2c1)c1ccc2c(c1)OCCO2	u	-0.4%	u	0.8%	1.6%
COc1ccc(NC(=O)c2c(NCc3sccc3C)sc3c2CCCC3)c(OC)c1	x	7.6%	x	u	-6.1%
CCc1ccc2oc(-c3ccc(NC(=O)c4cc(OC)c(OC)c(OC)c4)cc3)nc2c1	-3.8%	-0.8%	x	-3.7%	-15.0%
COc1ccc(NC(=O)C2CCCN(S(=O)(=O)c3ccc(Cl)cc3)C2)cc1OC (stereo not given)	-11.3%	0.8%	u	0.7%	0.0%
SMILES	Nrf2 block	Nrf2 ARE act	ELG1 DNA repair	A549 tox	mIDH1 inhibitor
O=[N+]([O-])c1ccc(-n2cnc3ccccc32)c([N+](=O)[O-])c1	12.1%	0.6%	23.1µM*	-0.2%	-0.9%
C[C@@H]1CC[C@]2(C(=O)O)CC[C@]3(C)C(=CCC4[C@]56CC[C@@](O)(OC5)C(C)(C)C6CC[C@]43C)C2[C@H]1C (stereo not given in full)	14.6µM*	0.5%	-13.1%	-24.9%	-7.4%
O=C(N/N=C/c1cn(Cc2ccccc2)c2ccccc12)c1ccncc1	u	6.8%	18.3µM*	-8.2%	3.4%
O=C(Nc1nc2nc(-c3ccccc3)cc(-c3ccccc3)n2n1)c1ccco1	u	6.1%	8.2µM*	u	-1.5%
CCOC(=O)c1ccc(N2C(=O)c3n[nH]c(C)c3C2c2ccc(C(C)(C)C)cc2)cc1 (stereo not given)	4.7%	-1.2%	x	6.0%	-8.0%
Cc1cc(=O)n2cc(-c3ccccc3)nc2[nH]1	6.2%	-0.3%	u	7.5%	1.9%
COc1ccc(Cl)cc1-c1nc(-c2ccc(NC(=O)c3ccncc3)cc2)no1	-17.8%	-0.2%	x	-1.4%	6.7%
CCN1CCN(c2cc(-c3ccccc3)nc3cc(-c4cccc(F)c4)nn23)CC1	x	-1.9%	23.1µM*	u	2.5%
CCN(Cc1ccccc1)c1ccc(N=Nc2nn(C)c(C)c2[N+](=O)[O-])cc1	-24.7%	4.1%	u	16.4µM*	-0.4%
CCCCN(CC)C(=O)c1ccc2c(c1)NC(=O)c1ccccc1S2	u	3.6%	x	-6.4%	-14.7%
CCN(CCNC(=O)CS(=O)(=O)Cc1nc(-c2cccc(OC)c2)oc1C)c1ccccc1	-29.9%	0.4%	18.4µM*	-18.7%	10.1%
CCC(=O)Nc1ccccc1-c1nc2ccccc2n(CC(=O)c2ccc(C)cc2)c1=O	7.7%	0.1%	x	3.7%	-0.5%
CC(=O)OCCCNc1cc(SCc2ccco2)c2nonc2c1[N+](=O)[O-]	-2.3%	u	-1.8%	16.4µM*	-2.7%
COc1cc2c(c(OC)c1OC)-c1ccc(SC)c(=O)cc1C(NC(=O)c1ccccc1)CC2 (stereo not given)	u	7.5%	x	18.4µM*	-1.7%
Cc1ccc(NC(=O)c2ccc3c(=O)n4c(nc3c2)CCCCC4)cc1F	18.4µM*	7.7%	-25.5%	u	-7.0%
CCC(=O)Nc1ccc(C(=O)Cn2ncc(Cl)c(Cl)c2=O)cc1	16.7%	6.31µM*	u	-3.4%	-11.0%
Cc1cccc(CSC(Nc2ccc(F)cc2)=C(C#N)C#N)c1	18.4µM*	20.4%	u	-27.4%	1.8%
O=C(CN(Cc1ccc(Br)cc1)S(=O)(=O)c1ccccc1)NCc1cccnc1	-12.2%	0.1%	u	12.0%	16.6%
Cn1c(=O)c2c(nc(CN3CCN(Cc4ccccc4)CC3)n2Cc2ccc(Cl)cc2)n(C)c1=O	-5.3%	-1.4%	20.6µM*	2.5%	3.4%
CCOc1ccccc1-n1c(CN2CCN(C(=O)c3ccco3)CC2)nc2ccccc2c1=O	16.4µM*	-1.1%	-26.4%	-22.2%	7.3%
